We go through eight sequences from PMC8384837, “Expanding the binding specificity for RNA recognition by a PUF domain”.

Assay in all cases: yeast three-hybrid, YBZ-1, SC-Leu-His + 0.5 mM 3-AT, 4 days
What all share (conditions): tags: N-Gal4 AD-HA kept; label: inside an RPR1-promoter hybrid RNA with tandem MS2 sites; ssRNA

For one test, the target named is PUM1 PUF domain R8-PHR (Homo sapiens, UniProt Q14671 828-1176, N1122P;Y1123H;Q1126R). Put shortly:
(§1)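 A centromeric plasmid in strain YBZ-1 co-expressed Pumilio-1 PUF domain libraries, randomized at the three base-contacting residues of each repeat, with matching RNA elements; the strain carries a LexA–MS2 coat fusion and a HIS3 reporter. After four days on SC-Leu (input) or SC-Leu-His + 0.5 mM 3-AT (selection), the repeat regions were PCR-amplified and Illumina-sequenced. The interaction score is the log change in variant frequency from input to selection, using log2 and a pseudocount of 1 where absent.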

The target of a further test is PUM1 PUF domain R5-GNN (Homo sapiens, UniProt Q14671 828-1176, C1007G;R1008N;Q1011N). The method in brief:
as §1

The target in the next test is PUM1 PUF domain R3-GPY (Homo sapiens, UniProt Q14671 828-1176, C935G;R936P;Q939Y). The method in brief: as §1
The target in a further test is PUM1 PUF domain R3-SKL (Homo sapiens, UniProt Q14671 828-1176, C935S;R936K;Q939L). The method in brief:
as §1

Another test deals with PUM1 PUF domain R3-VRK (Homo sapiens, UniProt Q14671 828-1176, C935V;Q939K). The method in brief:
as §1

A further test has as its target PUM1 PUF domain R3-MCV (Homo sapiens, UniProt Q14671 828-1176, C935M;R936C;Q939V). Put shortly: as §1
The next test deals with PUM1 PUF domain R7-MSR (Homo sapiens, UniProt Q14671 828-1176, S1079M;N1080S;E1083R). The method in brief: as §1
The next test addresses PUM1 PUF domain R7-RIR (Homo sapiens, UniProt Q14671 828-1176, S1079R;N1080I;E1083R). The method in brief: as §1
Another test has as its target PUM1 PUF domain R4-NPN (Homo sapiens, UniProt Q14671 828-1176, H972P;Q975N). The method in brief:
as §1

A further test deals with PUM1 PUF domain R5-KAM (Homo sapiens, UniProt Q14671 828-1176, C1007K;R1008A;Q1011M). Put shortly: as §1

As for “GGCUAGAACUAGUGGAUCCCCCGGCGCCCGGCGGCUCGAGCCCGGGUAAGCGUAAAUAGUCUGCAUGCCGCCGGGCGCCAUGCCUGCAGGUCGACUCUAGAAAACAUG”, the binding signal with PUM1 PUF domain R8-PHR was 4.58 log2 enrichment (interaction score).

On to “GGCUAGAACUAGUGGAUCCCCCGGCGCCCGGCGGCUCGAGCCCGGGUAAGUGUUAAUAGUCUGCAUGCCGCCGGGCGCCAUGCCUGCAGGUCGACUCUAGAAAACAUG”, for which, in the test with PUM1 PUF domain R5-GNN, the binding signal was 3.44 log2 enrichment (interaction score).

“GGCUAGAACUAGUGGAUCCCCCGGCGCCCGGCGGCUCGAGCCCGGGUAAGUGUAAAUAGUCUGCAUGCCGCCGGGCGCCAUGCCUGCAGGUCGACUCUAGAAAACAUG”: the binding signal with PUM1 PUF domain R8-PHR is 4.34 log2 enrichment (interaction score); with PUM1 PUF domain R3-GPY, 6.77 log2 enrichment (interaction score).

In the case of “GGCUAGAACUAGUGGAUCCCCCGGCGCCCGGCGGCUCGAGCCCGGGUAAGUGUAAUUAGUCUGCAUGCCGCCGGGCGCCAUGCCUGCAGGUCGACUCUAGAAAACAUG”, the results for the binding signal in the test with PUM1 PUF domain R3-SKL, with PUM1 PUF domain R3-VRK and in the test with PUM1 PUF domain R3-MCV were 2.84 log2 enrichment (interaction score), 3.28 log2 enrichment (interaction score) and 1.41 log2 enrichment (interaction score), respectively.

With “GGCUAGAACUAGUGGAUCCCCCGGCGCCCGGCGGCUCGAGCCCGGGUAAGUUUAAAUAGUCUGCAUGCCGCCGGGCGCCAUGCCUGCAGGUCGACUCUAGAAAACAUG”, the binding signal in the test with PUM1 PUF domain R7-MSR is 3.5 log2 enrichment (interaction score); with PUM1 PUF domain R7-RIR it was 3.4 log2 enrichment (interaction score).

As for “GGCUAGAACUAGUGGAUCCCCCGGCGCCCGGCGGCUCGAGCCCGGGUAAGUGUAUAUAGUCUGCAUGCCGCCGGGCGCCAUGCCUGCAGGUCGACUCUAGAAAACAUG”, the binding signal in the test with PUM1 PUF domain R4-NPN is 3.56 log2 enrichment (interaction score).

As for “GGCUAGAACUAGUGGAUCCCCCGGCGCCCGGCGGCUCGAGCCCGGGUAAGUGUCAAUAGUCUGCAUGCCGCCGGGCGCCAUGCCUGCAGGUCGACUCUAGAAAACAUG”, the binding signal with PUM1 PUF domain R5-KAM was 3.82 log2 enrichment (interaction score).

“GGCUAGAACUAGUGGAUCCCCCGGCGCCCGGCGGCUCGAGCCCGGGUAAGUGUAAGUAGUCUGCAUGCCGCCGGGCGCCAUGCCUGCAGGUCGACUCUAGAAAACAUG”: in the test with PUM1 PUF domain R3-MCV, the binding signal was 2.64 log2 enrichment (interaction score).
